# Test results published in the supplement of paper PMC8728848.
# Many of the other results were omitted from the sample, so the strongest signals are more common in it than they were.
# Experiments:
# Assay in all cases: glycan array binding signal (z-score within array); higher = stronger binding
# Conditions in all cases: glycan notation: IUPAC condensed, linker removed
# [1] = biological target: Gal(b1-4)GlcNAc(b1-3)Gal(b1-4)GlcNAc(b1-2)Man(a1-3)[Gal(b1-4)GlcNAc(b1-3)Gal(b1-4)GlcNAc(b1-2)Man(a1-6)]Man(b1-4)GlcNAc(b1-4)GlcNAc
# In short: (§1)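 Glycan array data came from 3228 arrays in the Consortium for Functional Glycomics database, and only arrays with an available protein sequence were kept. Glycan names were put into IUPAC-condensed notation, and columns mapping to the same glycan were averaged. The binding signal is a within-array Z-score, averaged across arrays of one protein sequence run at different concentrations or buffers and across linkers. A negative Z-score can be read as non-binding.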
# [2] = biological target: Gal(b1-4)GlcNAc(b1-3)Gal(b1-4)GlcNAc(b1-2)Man(a1-3)[Gal(b1-4)GlcNAc(b1-3)Gal(b1-4)GlcNAc(b1-2)Man(a1-6)]Man(b1-4)GlcNAc(b1-4)[Fuc(a1-6)]GlcNAc
# In short: as §1
# [3] = biological target: Gal(b1-4)GlcNAc(b1-3)Gal(b1-4)GlcNAc(b1-2)[Gal(b1-4)GlcNAc(b1-3)Gal(b1-4)GlcNAc(b1-6)]Man(a1-6)[Gal(b1-4)GlcNAc(b1-3)Gal(b1-4)GlcNAc(b1-2)Man(a1-3)]Man(b1-4)GlcNAc(b1-4)[Fuc(a1-6)]GlcNAc
# In short: as §1
# [4] = biological target: Gal(b1-4)GlcNAc(b1-3)Gal(b1-4)GlcNAc(b1-3)Gal(b1-4)GlcNAc(b1-2)Man(a1-3)[Gal(b1-4)GlcNAc(b1-3)Gal(b1-4)GlcNAc(b1-3)Gal(b1-4)GlcNAc(b1-2)Man(a1-6)]Man(b1-4)GlcNAc(b1-4)GlcNAc
# In short: as §1
# [5] = biological target: Gal(b1-4)GlcNAc(b1-3)Gal(b1-4)GlcNAc(b1-3)Gal(b1-4)GlcNAc(b1-2)[Gal(b1-4)GlcNAc(b1-3)Gal(b1-4)GlcNAc(b1-3)Gal(b1-4)GlcNAc(b1-6)]Man(a1-6)[Gal(b1-4)GlcNAc(b1-3)Gal(b1-4)GlcNAc(b1-3)Gal(b1-4)GlcNAc(b1-2)Man(a1-3)]Man(b1-4)GlcNAc(b1-4)[Fuc(a1-6)]GlcNAc
# In short: as §1
# [6] = biological target: Gal(b1-4)GlcNAc(b1-3)Gal(b1-4)GlcNAc(b1-3)[Gal(b1-4)GlcNAc(b1-3)Gal(b1-4)GlcNAc(b1-6)]GalNAc
# In short: as §1
# [7] = biological target: Gal(b1-4)GlcNAc(b1-3)Gal(b1-4)GlcNAc(b1-6)[Gal(b1-3)]GalNAc
# In short: as §1
# [8] = biological target: Gal6S(b1-4)GlcNAc6S
# In short: as §1
# [9] = biological target: GlcNAc(b1-2)Man(a1-3)[GlcNAc(b1-2)Man(a1-6)]Man(b1-4)GlcNAc(b1-4)[Fuc(a1-6)]GlcNAc
# In short: as §1
# [10] = biological target: GlcNAc(b1-3)Gal(b1-4)GlcNAc(b1-2)Man(a1-3)[GlcNAc(b1-3)Gal(b1-4)GlcNAc(b1-2)Man(a1-6)]Man(b1-4)GlcNAc(b1-4)GlcNAc
# In short: as §1
# [11] = biological target: GlcNAc(b1-3)Gal(b1-4)GlcNAc(b1-3)Gal(b1-4)GlcNAc(b1-2)Man(a1-3)[GlcNAc(b1-3)Gal(b1-4)GlcNAc(b1-3)Gal(b1-4)GlcNAc(b1-2)Man(a1-6)]Man(b1-4)GlcNAc(b1-4)GlcNAc
# In short: as §1
# [12] = biological target: GlcNAc(b1-3)Gal(b1-4)GlcNAc(b1-3)Gal(b1-4)GlcNAc(b1-2)Man(a1-3)[GlcNAc(b1-3)Gal(b1-4)GlcNAc(b1-3)Gal(b1-4)GlcNAc(b1-2)Man(a1-6)]Man(b1-4)GlcNAc(b1-4)[Fuc(a1-6)]GlcNAc
# In short: as §1
# [13] = biological target: GlcNAc(b1-3)Gal(b1-4)GlcNAc(b1-3)Gal(b1-4)GlcNAc(b1-2)[GlcNAc(b1-3)Gal(b1-4)GlcNAc(b1-3)Gal(b1-4)GlcNAc(b1-6)]Man(a1-6)[GlcNAc(b1-3)Gal(b1-4)GlcNAc(b1-3)Gal(b1-4)GlcNAc(b1-2)Man(a1-3)]Man(b1-4)GlcNAc(b1-4)[Fuc(a1-6)]GlcNAc
# In short: as §1
# [14] = biological target: Man(a1-2)Man(a1-6)[Man(a1-3)]Man(a1-6)[Man(a1-2)Man(a1-2)Man(a1-3)]Man
# In short: as §1
# [15] = biological target: Neu5Ac(a2-3)Gal(b1-3)GalNAc(b1-4)[Neu5Ac(a2-8)Neu5Ac(a2-3)]Gal(b1-4)Glc
# In short: as §1
# [16] = biological target: Neu5Ac(a2-3)Gal(b1-3)GlcNAc6S
# In short: as §1
# [17] = biological target: Neu5Ac(a2-3)Gal(b1-3)]Neu5Ac(a2-3)Gal(b1-4)]GlcNAc
# In short: as §1
# [18] = biological target: Neu5Ac(a2-3)Gal(b1-4)GlcNAc(b1-6)[Gal(b1-3)]GalNAc
# In short: as §1
# [19] = biological target: Neu5Ac(a2-6)GalNAc(b1-4)GlcNAc
# In short: as §1
# [20] = biological target: Neu5Ac(b2-6)Gal(b1-4)GlcNAc
# In short: as §1
# [21] = biological target: Neu5Ac(b2-6)GalNAc
# In short: as §1
# [22] = biological target: Neu5Gc(a2-3)Gal(b1-4)GlcNAc(b1-3)Gal(b1-4)GlcNAc(b1-2)Man(a1-3)[Neu5Gc(a2-3)Gal(b1-4)GlcNAc(b1-3)Gal(b1-4)GlcNAc(b1-2)Man(a1-6)]Man(b1-4)GlcNAc(b1-4)GlcNAc
# In short: as §1
# [23] = biological target: Neu5Gc(a2-8)Neu5Gc(a2-3)Gal(b1-4)GlcNAc
# In short: as §1
binder,measurement,setting,value
"InvD YPIII (Yersinia pseudotuberculosis), B1JSC0 (protein) MIKYFSFFKKPEPIVGILPNRQSHHILPTHIRRVAWGTLLLQLFIPLSVSFSPAIAAMKASKADTMVSYSSTEPYVLGSGETVAMVAKKYGITVDELKKINIYRTFSRPFTALTTGDEIDIPRKASPFSVDNNKDNRLSVENTLAGHAVAGATALSNGDVAKSGERMVRSAASNEFNNSAQQWLSQFGTARVQLNINDDFHLDGSAADVLIPLYDNEKSILFTQLGARNKDSRNTVNMGAGVRTFQGNWMYGANTFFDNDLTGKNRRIGVGAEAWTDYLKLSANNYFGITDWHQSRDFIDYNERPANGYDLRAEAYLPSYPQLGGKAMYEKYRGDDVALFGKDNRQKNPHAITAGVNYTPIPLVTIGAEHRAGKGGQNDSNINFQLNYRLGETWQSHIDPSAVAASRTLAGSRYDLVERNNHIVLDYQKQNLVRLSLPDSLAGDPFSQLSVTAQVTATHGLERIDWQSAELMAAGGVLKQTSKNGLEITLPEYQMNRTGGNSYILNAIAYDTQGNASSQASMLITVNAQKINIANSTLVAVPINIEANNSDTSVVTLTLKDDNNIPVTGQDVTFLSPLGTLSAMTDSGNGVYTATLTAGTVSGTTAVSSNINGSALDMTPATVTLNGNSGELSITHSMLVAAPVNIEANGSDTSVVTLTLRDSNNNPVTGQTVTFAGTLGTLGAVTEGSSGVYTATLTAGIMVGTSSITASVNSTALGVTPATVTLNGDSGNLSTTNSTLVAAPVNIEANSSDTSVVTLTLRDNNNNPVTGQTVVFTSTLGTLGNVTEQASGVYTATLTAGTVSGVASLSVSVGGNALGVTPATVTLNGDSGNLSTTNSTLVAAPVNIEANSSDTSVVTLTLRDNNNNPVTGQTVNFAGTLGTLGTVSEGSSGVYTTTLTAGTVAGVASLSVNVGGNALGVTPATVTLNGNSGNLSATNSTLVAAPVNIEANSSDTSVVTLTLRDNNNNPVTGQTVAFTSTLGTLGNVTEQASGVYTATLTAGTVSGVASLSVSVNSNALGVTPATVTLNGDSGNLSTTNSTLVAAPVNIEANSSDTSVVTLTLRDNNNNPVTGQTVAFTSTLGTLGNVTEQASGLYTATLTAGTVSGVASLSVNVGGNALGVTPATVTLNGDSGNLSATNSTLVAAPVNIEANSSDTSVVTLTLRDNNNNPVTGQTVAFTSTLGTLGNVTEQASGLYTATLTAGTVSGVASLSVNVGGTALGVTPATVTLNGDSGNLSTTNSTLVAAPVNIEANSSDTSVVTLTLRDNNNNPVTGQTVAFTSTLGTLGNVTEQASGLYTATLTAGTVSGVASLSVSVNSTALGVTPATVTLNGDSGNLSTTNSTLVAAPVNIEANSSDTSVVTLTLRDNNNNPVTGQTVAFTSTLGTLGNVTEQASGVYTATLTAGTVAGVASLSVNVGGNALGVTPATVTLNGDSGNLSTTNSTLVAAPVNIEANSSDTSVVTLTLRDNNNNPVTGQTVAFTSTLGTLGNVTEQASGVYTATLTAGTVSGVASLSVSVGSSALGVTPATVTLNGDSGNLSTTNSTLVAAPVNIEANNSDTSVVTLTLRDNNNNPVTGQTVAFTSTLGTLGNVTEQASGVYTATLTAGTVSGVASLSVSVNSNALGVTPATVTLNGDSGNLSTTNSTLVAAPVNIEANSSDTSVVTLTLRDNNNNPVTGQTVVFTSTLGTLGNVTEQASGLYTATLTAGTVSGVASLSVSVGGNALGVTGNITLAPGALDAARSILAVNKPSINADDRIGSTITFTAQDAQGNAITGLDIAFMTDLENSQIMTLVDHNDGTYTANINGTQTGIANIAVQSSGATIAGLAATMVTITPGAWNTTQATPVMTVALPITTCQSSSGVYKRYYIGIVTHELYDNYGNEISGILTYNLGAGRYTTVTSQNSSVSGSNGLTRRSNSPVSHFILTSDAYTSQAACYAERIANVNVTITVTAITDDFKTSAVNKVFILGTGSN",glycan array binding signal (z-score),[1],10.1
same,glycan array binding signal (z-score),[2],2.01
same,glycan array binding signal (z-score),[3],1.88
same,glycan array binding signal (z-score),[4],1.59
same,glycan array binding signal (z-score),[5],1.62
same,glycan array binding signal (z-score),[6],1.71
same,glycan array binding signal (z-score),[7],1.51
same,glycan array binding signal (z-score),[8],-0.131
same,glycan array binding signal (z-score),[9],0.422
same,glycan array binding signal (z-score),[10],-0.006
same,glycan array binding signal (z-score),[11],5.11
same,glycan array binding signal (z-score),[12],2.68
same,glycan array binding signal (z-score),[13],4.27
same,glycan array binding signal (z-score),[14],-0.216
same,glycan array binding signal (z-score),[15],-0.165
same,glycan array binding signal (z-score),[16],-0.22
same,glycan array binding signal (z-score),[17],0.034
same,glycan array binding signal (z-score),[18],0.162
same,glycan array binding signal (z-score),[19],-0.312
same,glycan array binding signal (z-score),[20],-0.095
same,glycan array binding signal (z-score),[21],0.163
same,glycan array binding signal (z-score),[22],0.122
same,glycan array binding signal (z-score),[23],-0.373
